The source of these data is PubChem BioAssay (EPA / NIEHS).

Values joined by “and” are separate entries in the source; they are usually repeats but may differ in a detail not shown here. Equal entries are not always repeated. Records with an inconclusive call do not appear. Active and inactive are the calls of the source. How the source made its calls: active means hit-call score of the fitted dose curve at least 0.9, where 1 is the maximum; inconclusive means response in the unintended direction; inactive means score below 0.9.

As usually defined, the AC50 is the midpoint of the concentration-response curve, whichever way the signal moves.

Chain of chicken Estrogen Receptor (ESR1), ESR1 (gene 396099) (P06212 whole entry, looked up, the tested form may be a part): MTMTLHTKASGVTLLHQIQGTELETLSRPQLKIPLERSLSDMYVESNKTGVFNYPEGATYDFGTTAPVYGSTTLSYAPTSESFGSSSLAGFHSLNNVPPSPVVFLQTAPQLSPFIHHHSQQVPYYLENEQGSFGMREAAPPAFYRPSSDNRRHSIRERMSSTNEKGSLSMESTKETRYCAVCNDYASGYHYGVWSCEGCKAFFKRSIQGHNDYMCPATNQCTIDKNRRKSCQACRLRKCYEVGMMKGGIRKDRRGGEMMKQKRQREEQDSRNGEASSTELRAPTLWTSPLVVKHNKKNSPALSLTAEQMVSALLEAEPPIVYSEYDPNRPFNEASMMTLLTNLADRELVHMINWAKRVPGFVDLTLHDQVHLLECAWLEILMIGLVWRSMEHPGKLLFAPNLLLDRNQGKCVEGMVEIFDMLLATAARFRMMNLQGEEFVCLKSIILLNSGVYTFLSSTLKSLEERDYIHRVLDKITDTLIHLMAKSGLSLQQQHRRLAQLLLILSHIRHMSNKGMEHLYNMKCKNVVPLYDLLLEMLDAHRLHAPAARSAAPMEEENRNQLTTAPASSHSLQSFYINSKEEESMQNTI

Tested on in one assay: not listed separately
Kind of assay: ACEA_AR_antagonist_AUC_viability: ACEA Biosciences xCELLigence Real-Time Cell Analysis on Androgen Receptor Antagonism for Viability (AID 2283776).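 Further: 22Rv1 human prostate cancer cells growing on impedance electrode plates; area under impedance growth curve at 80 h after dosing as viability; hits lower the growth signal relative to DMSO meaning cytotoxicity.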 Put shortly: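 Viability endpoint from label-free cell-index monitoring: 22Rv1 cultures treated with an eight-point 1:4 dilution series starting at 100 uM final, AUC at 80 h fitted against DMSO.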
Turning to `ClCC(Cl)CCl`, the result was inactive.
For the compound `CC(C)c1cccc(C(C)C)c1O`, the compound was classed as inactive.
For the compound `C[C@H]1CCCC(=O)CCC/C=C/c2cc(O)cc(O)c2C(=O)O1`, the AC50 is 31.3 µM (active) and 9.08 µM (active).
Turning to `O=C1C2(Cl)C3(Cl)C4(Cl)C(Cl)(Cl)C5(Cl)C3(Cl)C1(Cl)C5(Cl)C24Cl` (stereo unspecified), the AC50 is 7.14 µM (active).
As for `CC1(C)Cc2cccc(O)c2O1`, the call was inactive.
Consider `Oc1cccc2cccnc12`, for which the AC50 was 18.6 µM (active) and 9.5 µM (active).
For `CC(C)(c1ccc(OCC2CO2)cc1)c1ccc(OCC2CO2)cc1` (stereo unspecified), the outcome was inactive.
Take `CCC(C)(C)c1ccc(O)c(C(C)(C)CC)c1`: the AC50 is 47.9 µM (active).
`ClC1(Cl)C2(Cl)C3(Cl)C4(Cl)C(Cl)(Cl)C5(Cl)C3(Cl)C1(Cl)C5(Cl)C24Cl` (stereo unspecified): the call was inactive.
With `CC(C)(c1ccccc1)c1ccc(O)c(C(C)(C)c2ccccc2)c1`, the AC50 was 12.8 µM (active).
Same read-out and setting: the result for `CCCCCCCCc1ccc(O)cc1` reads 28.9 µM (active).
As for `COP(=S)(OC)Oc1ccc(Sc2ccc(OP(=S)(OC)OC)cc2)cc1`, the call was inactive.
Turning to `O=C(Nc1ccc2[nH]ccc2c1)c1cc2cc(F)ccc2n1Cc1cccc(F)c1`, the AC50 was 10 µM (active).

The next assay concerns frog Estrogen Receptor (ESR1), gene 398734. The assay can be described thus: ATG_frER1_XSP1: Attagene TRANS-FACTORIAL Multi-Species (XSP1) HepG2 Assay for frog Estrogen Receptor (ESR1) (AID 2283777). Summed up:
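HepG2 cells transiently transfected with GAL4-UAS reporter units and frog ER–Gal4 chimera were dosed for 24 h with 3 nM 6-alpha-fluorotestosterone present. Reporter mRNA was measured by RT-PCR and capillary electrophoresis; gain of signal fitted versus DMSO.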
As for `C[C@]12CCC(=O)C[C@@H]1CC[C@@H]1[C@@H]2CC[C@]2(C)[C@@H](O)CC[C@@H]12`, the compound was called inactive.
For `CC12CC1(C)C(=O)N(c1cc(Cl)cc(Cl)c1)C2=O` (stereo unspecified), the result was inactive.
Turning to `O=C1C2(Cl)C3(Cl)C4(Cl)C(Cl)(Cl)C5(Cl)C3(Cl)C1(Cl)C5(Cl)C24Cl` (stereo unspecified), the AC50 is 0.271 µM (active).
On to `CC1(C)CCC(Cc2ccc(Cl)cc2)C1(O)Cn1cncn1` (stereo unspecified), for which the compound was called inactive.
`CC(C)(C)CC(C)(C)c1ccc(O)cc1`: the AC50 is 1.86 µM (active).
As to `CC(C)(C)c1cc(O)ccc1O`, the call was inactive.

A further assay concerns zebrafish Estrogen Receptor (ESR2A), gene 317734. The assay can be described thus: ATG_zfER2a_XSP1: Attagene TRANS-FACTORIAL Multi-Species (XSP1) HepG2 Assay for zebrafish Estrogen Receptor (ESR2A) (AID 2283778). Summed up:
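Reporter transcripts were quantified by RT-PCR, 6-FAM labelling, HpaI digestion and capillary electrophoresis after 24 h dosing. The cells were HepG2 transiently carrying a zebrafish ER2a–Gal4 construct plus multiplexed UAS reporters; medium contained 3 nM 6-alpha-fluorotestosterone.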
For the compound `C[C@]12CCC(=O)C[C@@H]1CC[C@@H]1[C@@H]2CC[C@]2(C)[C@@H](O)CC[C@@H]12`, the AC50 is 0.851 µM (active).
Consider `CC12CC1(C)C(=O)N(c1cc(Cl)cc(Cl)c1)C2=O` (stereo unspecified), for which the compound was classed as inactive.
On to `CC1(C)CCC(Cc2ccc(Cl)cc2)C1(O)Cn1cncn1` (stereo unspecified), for which the compound was called inactive.
With `CC(C)(C)CC(C)(C)c1ccc(O)cc1`, the compound was called inactive.
As for `CC(C)(C)c1cc(O)ccc1O`, the compound was classed as inactive.

For the next assay, the target named is chicken Estrogen Receptor (ESR1), ESR1 (gene 396099) (UniProt P06212). Kind of assay: ATG_chERa_XSP1: Attagene TRANS-FACTORIAL Multi-Species (XSP1) HepG2 Assay for chicken Estrogen Receptor (ESR1) (AID 2283779). Summed up:
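Trans-activation of an exogenous chicken ERα–Gal4 chimera read as reporter transcript (RT-PCR, fluorescent labeling, capillary electrophoresis) after 24 h compound exposure of transfected HepG2; medium held 3 nM 6-alpha-fluorotestosterone. Positive-direction fit against DMSO.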
As to `COP(=O)(OC)O/C(=C\Cl)c1cc(Cl)c(Cl)cc1Cl`, the compound was classed as inactive.
For `C[C@]12CCC(=O)C[C@@H]1CC[C@@H]1[C@@H]2CC[C@]2(C)[C@@H](O)CC[C@@H]12`, the call was inactive.
For the compound `CC12CC1(C)C(=O)N(c1cc(Cl)cc(Cl)c1)C2=O` (stereo unspecified), the AC50 was 100 µM (active).
On to `O=C1C2(Cl)C3(Cl)C4(Cl)C(Cl)(Cl)C5(Cl)C3(Cl)C1(Cl)C5(Cl)C24Cl` (stereo unspecified), for which the AC50 is 0.0284 µM (active).
For `CC1(C)CCC(Cc2ccc(Cl)cc2)C1(O)Cn1cncn1` (stereo unspecified), the AC50 was 1.35 µM (active).
Regarding `CC(C)(C)CC(C)(C)c1ccc(O)cc1`, the AC50 was 2.21 µM (active).
For the compound `CC(C)(C)c1cc(O)ccc1O`, the AC50 is 8.92 µM (active).
